# Assay results published in PubChem BioAssay (Tox21).
# Records with an inconclusive call do not appear. A number with no mark means an inactive call. Calls of active or inactive are those of the source. The call rests on the fitted dose curve; in most records, active means well fitted inhibition curve with a large enough effect in the repeat runs; inconclusive means weak or mixed curves; inactive means no such curve, though single readings can be large or run the other way.
# Biological target: Cytochrome P450 2C19 (Homo sapiens) (UniProt P33261)
# Assay: Cytochrome P450 Family 2 Subfamily C Member 19 (CYP2C19) small molecule antagonists: luciferase reporter qHTS assay (AID 1671197); further: nearly all actives have a fitted effect of over 65% in size
# Details: P450-Glo CYP2C19 enzyme, luciferin luminescence, 1 h; series mostly up to 115 µM; activity change, negative = inhibition: at the top concentration
# Description: National Center for Advancing Translational Sciences [NCATS]
# U.S. Environmental Protection Agency [EPA]
# National Institutes of Environmental Health Sciences [NIEHS]
# National Toxicology Program [NTP]
# U.S. Food and Drug Administration [FDA]
# Cytochrome P450 (CYP) enzymes are membrane-bound hemeproteins that play a key role in metabolism of drugs and xenobiotics. Evaluation of the effect of chemicals on CYP isozymes is useful to minimize the adverse drug reactions and toxicities in drug development process. Tox21 chemicals were tested for their effect on CYP enzyme activities by using P450-Glo (TM) screening systems (Promega Corporation, Madison, WI). These systems provide a luminescent method containing proluciferin substrates and are converted to luciferin products by CYP isozymes. The luciferin products formed are detected with a luciferin detection reagent, and the amount of light produced is proportional to CYP activity. P450-Glo (TM) CYP2C19 screening system (Catalog. No. V9880) was used to detect the compounds that interfere in CYP2C19 activity. The positive control compound used for CYP2C19 assay is ketoconazole (Sigma-Aldrich, St. Louis, MO).
# Tox21 Assay Protocol Summary:
# Two ul of enzyme-substrate mix was dispensed into medium binding white/solid 1536-well plates (Greiner Bio-One North America Inc., Monroe, NC) using a BioRaptr Flying Reagent Dispenser (FRD, Beckman Coulter, Brea, CA). Compounds dissolved in DMSO and positive control (ketoconazole) were transferred to the assay plates at 23 nl using a Pintool station (Wako, San Diego, CA). The assay plates were incubated at room temperature for 10 min. Then 2 ul of NADPH regeneration solution was added to each well of the assay plates using an FRD and incubated at 37C for 1 h. The reaction was stopped by adding 4 ul of detection reagent using an FRD and after 20 min incubation at room temperature the luminescence signal was measured using a ViewLux plate reader (Perkin Elmer, Shelton, CT). Data were expressed as relative luminescence units.
# On the % scale 0 is the no-effect control and ±100 the full control effect; potency means the concentration at half of the fitted maximal effect.
# Chain of Cytochrome P450 2C19 (Homo sapiens) (P33261 whole entry, looked up): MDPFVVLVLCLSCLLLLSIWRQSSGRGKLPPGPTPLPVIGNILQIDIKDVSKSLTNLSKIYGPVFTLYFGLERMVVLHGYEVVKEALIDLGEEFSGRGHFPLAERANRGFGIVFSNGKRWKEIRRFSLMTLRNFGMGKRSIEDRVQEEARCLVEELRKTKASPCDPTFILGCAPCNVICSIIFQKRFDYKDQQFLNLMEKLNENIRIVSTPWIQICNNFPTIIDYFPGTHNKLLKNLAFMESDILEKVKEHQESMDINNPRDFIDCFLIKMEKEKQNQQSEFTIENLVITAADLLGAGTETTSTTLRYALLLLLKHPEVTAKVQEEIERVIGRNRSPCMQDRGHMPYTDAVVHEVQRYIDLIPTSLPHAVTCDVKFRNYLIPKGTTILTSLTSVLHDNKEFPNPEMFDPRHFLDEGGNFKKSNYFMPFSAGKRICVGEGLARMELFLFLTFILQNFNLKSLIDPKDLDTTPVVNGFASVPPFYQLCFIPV
Compound,"activity change, negative = inhibition",Potency
O=C1CCC/C=C\CCCCCCCCCC1,-1.22%,–
CCC(C)(C)c1ccc(CC(C)CN2C[C@@H](C)O[C@@H](C)C2)cc1 (stereo not given in full),–,11 µM (active)
CC(c1cc(C(C)(C)C)cc(C(C)(C)C)c1O)c1cc(C(C)(C)C)cc(C(C)(C)C)c1O,–,31.7 µM (active)
Cc1ccc(C2OC[C@@H]3OC(c4ccc(C)cc4)O[C@H]([C@H](O)CO)[C@@H]3O2)cc1 (stereo not given in full),–,6.33 µM (active)
CCCCCN=C(N)N/N=C/c1c[nH]c2ccc(OC)cc12,-18.4% [at 52.9 µM],–
Clc1nc(C(Cl)(Cl)Cl)c(Cl)c(Cl)c1Cl,–,31.7 µM (active)
CCCCCCCC/C=C\CCCCCCCC(=O)N(CCO)CCO,–,19.9 µM (active)
C1=CCCC1,5.6%,–
CCCCCCCCCCCCCCCCCCNC(=O)OC1CCN(C(=O)OC[C@H](COC(=O)N(Cc2cccc[n+]2CC)C(=O)c2ccccc2OC)OC)CC1,–,43.6 µM (active)
CCN(CC)c1ccc2c(c1)Oc1cc(N(CC)CC)ccc1C21OC(=O)c2ccccc21,–,38.9 µM (active)
Cc1ccc2sc3cccc(C)c3c2c1,-6.71%,–
Brc1cc(Br)cc(Br)c1,-17.5%,–
CCN(CC)c1ccc(N=Nc2ccccc2)cc1,–,20 µM (active)
CC1=CC[C@@H](C(C)(C)O)CC1,-13.1%,–
Oc1cccc2c(O)cccc12,–,17.8 µM (active)
COCCC(=O)OC,18%,–
Nc1ccc(Cl)c([N+](=O)[O-])c1,13.4%,–
C=CC(=O)OCC(Br)CBr (stereo not given),8.05%,–
CCCC(=O)c1cc(O)c(O)cc1O,–,20 µM (active)
CCn1c2ccccc2c2ccccc21,–,22.4 µM (active)

Compound,"activity change, negative = inhibition",Potency
Cc1ccc2nc(-c3ccc(N)cc3)sc2c1S(=O)(=O)O,–,22.1 µM (active)
CCCCCCCCOC(=O)c1cc(O)c(O)c(O)c1,–,5.64 µM (active)
c1ccc(-c2nc3ccccc3[nH]2)cc1,–,35.6 µM (active)
Cc1cccc2c1ccc1ccccc12,–,79.6 µM (active)
O=C1c2ccccc2C(=O)c2c(Cl)cccc21,–,18.8 µM (active)
CCOC=C(C(=O)OCC)C(=O)OCC,-8.63%,–
CCCCCc1ccc(O)cc1,–,22.4 µM (active)
Cc1ccc(C=O)cc1,7.5% [at 52.9 µM],–
C=CCc1cc(S(=O)(=O)c2ccc(O)c(CC=C)c2)ccc1O,–,2.24 µM (active)
O=C(Nc1ccccc1)c1cc(Cl)ccc1O,–,35.6 µM (active)
CCCCCCCCCCCCN1CCCC1=O,–,35.6 µM (active)
CCOc1ccc([N+](=O)[O-])cc1,–,8.09 µM (active)
Nc1ccc2c(S(=O)(=O)O)cccc2c1S(=O)(=O)O,7.59% [at 52.9 µM],–
c1ccc(-c2ccc(C(c3ccccc3)n3ccnc3)cc2)cc1 (stereo not given),–,0.617 µM (active)
CC(CC(C)(C)C)CC(C)(C)CC(C)(C)C (stereo not given),9.66% [at 52.9 µM],–
O=C(O)C[C@H](O)C[C@H](O)/C=C/c1c(C2CC2)nc2ccccc2c1-c1ccc(F)cc1,11.6% [at 23.6 µM],–
CC(C=O)c1ccccc1 (stereo not given),–,79.6 µM (active)
CC(C)(C)c1cc(CCC(=O)OCCSCCOC(=O)CCc2cc(C(C)(C)C)c(O)c(C(C)(C)C)c2)cc(C(C)(C)C)c1O,–,8.71 µM (active)
CC/C=C(\C)C=O,4.79%,–
COc1ccc(OC)c(N=Nc2c(O)ccc3ccccc23)c1,–,10 µM (active)
